Molecules are shown by their SMILES. “And” between values parts separate entries of the source, which are not always exact repeats. Equal values may be shown once.

As usually defined, the inhibition is the relative decrease from the control value, in per cent.

Sequence of Solute carrier family 2, facilitated glucose transporter member 1 (Homo sapiens) (P11166 whole entry): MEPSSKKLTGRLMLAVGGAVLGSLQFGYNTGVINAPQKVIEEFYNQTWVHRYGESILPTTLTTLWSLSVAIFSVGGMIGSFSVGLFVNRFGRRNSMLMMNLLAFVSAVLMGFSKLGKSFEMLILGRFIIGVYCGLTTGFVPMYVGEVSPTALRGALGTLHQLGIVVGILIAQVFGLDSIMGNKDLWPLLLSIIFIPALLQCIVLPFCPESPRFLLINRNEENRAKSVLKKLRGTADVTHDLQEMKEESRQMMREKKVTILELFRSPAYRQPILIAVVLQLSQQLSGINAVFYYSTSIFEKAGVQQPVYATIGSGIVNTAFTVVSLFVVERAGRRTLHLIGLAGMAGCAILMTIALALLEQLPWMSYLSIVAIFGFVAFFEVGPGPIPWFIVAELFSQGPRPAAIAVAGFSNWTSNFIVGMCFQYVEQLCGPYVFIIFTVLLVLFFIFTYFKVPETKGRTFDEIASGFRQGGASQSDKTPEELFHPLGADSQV

The first assay concerns the target Solute carrier family 2, facilitated glucose transporter member 1 (Homo sapiens) (UniProt P11166). Briefly: ST_JUDE_LEISH: Cytotoxicity at 2uM final concentration against transgenic Leishmania Mexicana promastigotes LmGLUT1 that are glucose transport deficient and complemented with the human glucose transporter GLUT1. Activity is measured by DNA content using SYBR green in vitro. It is filed as functional.
As for `CCOc1ccc(C2CCN(CCCCNC(=O)c3ccc(NC(=O)c4ccc(Cl)cc4)cc3)CC2)c(OCC)c1`, the inhibition is 4.52%.

Regarding `Cc1ccc(NC(=O)c2cccc(N3CCN(c4ccncc4)CC3)c2)cc1F`, the inhibition came out at 10.8%.

Turning to `CC(C)Cc1nc2nc(N)nc(N)c2cc1C(C)C`, the inhibition turned out to be 1.84%.

Consider `COc1ccc2c(NN=CC=Cc3ccccc3)ccnc2c1`, for which the inhibition turned out to be 9.5%.

`Oc1ccc(CCNc2nc(NCCCOc3ccccc3-c3cccc(C(F)(F)F)c3)nc(N3CCNCC3)n2)cc1`: the inhibition was determined as 4.36%.

`COc1cc2ccccc2c(OC)c1CCNCCCCNCCc1c(OC)cc2ccccc2c1OC`: the inhibition amounted to 10.9%.

For `NC(=O)c1cccc(CNCc2ccc(-c3cccc(-c4nc5ccccc5[nH]4)c3)cc2)c1`, the inhibition was found to be 5.8%.

`CN(C)c1ccc(NC2=NC(N)=NC(C)(C)N2)cc1`: the inhibition turned out to be 0.38%.

For the molecule `CC(CCON1C(N)=NC(N)=NC1(C)C)c1ccc(Cl)cc1` (stereo not given), the inhibition was 21.4%.

As for `CCOC(=O)c1ccc(OCCCCCCOc2ccc(Br)cc2)cc1`, the inhibition is 1.32%.

Take `O=C(Nc1ccc(Cl)cc1C(=O)Nc1ccncc1)c1ccc(Cl)cc1Cl`: the inhibition was determined as 6.71%.

For the molecule `CN(C)C1CCN(CC#Cc2cc3ncnc(Nc4ccc(OCc5cccc(F)c5)c(Cl)c4)c3s2)CC1`, the inhibition was determined as 1.79%.

Consider `NC1=NC(c2ccccc2)N(OCc2ccccc2)C(N)=N1` (stereo not given), for which the inhibition worked out at 0.52%.

`CN(C)c1ccc(-c2csc(C(=O)NCC3CCN(CCC(C)(C)C)C3)c2)cc1` (stereo not given): the inhibition was -0.84%.

With `CN(CCN1CCC(c2c[nH]c3ccccc23)CC1)C(=O)OCCCCCNC(=O)/C=C/c1ccc(Cl)c(Cl)c1`, the inhibition stood at 9.15%.

As to `CC(C)(CNCc1ccc(F)c(F)c1)c1nc(-c2ccnc(N)n2)c(-c2ccc(Cl)c(O)c2)[nH]1`, the inhibition turned out to be 3.92%.

Take `Cc1cc(N/N=C/c2ccc([N+](=O)[O-])cc2)c2ccc(F)cc2n1`: the inhibition is 2.33%.

`CCCCC([C@@H](Cc1ccc2ccccc2c1)C(=O)N[C@H](C(=O)NC)C(C)(C)C)N(O)C=O` (stereo not given in full): the inhibition was determined as 0.96%.

Regarding `COc1ccc(C(=O)Nc2ccc(-c3nc4cc(C)ccc4[nH]3)cc2)cc1OC`, the inhibition amounted to 3.99%.

Turning to `Cc1cccc2nc(-c3cccc(-c4ccc(CNCCCN5CCCC5=O)cc4)c3)[nH]c12`, the inhibition came out at 9.26%.

Regarding `CC(C)C[C@H](NC(=O)c1cc2ccccc2s1)C(=O)N[C@H]1CCN(Cc2ccc(OCCCN(C)C)c(Cl)c2)C1`, the inhibition came out at 3.21%.

As for `COc1cc(NCC(O)CNc2cc(Cl)nc3ccccc23)nc2ccccc12` (stereo not given), the inhibition is 8.65%.

`COc1ccc(NC(=O)/C=C/c2cc(Br)ccc2F)cc1OCCN(C(C)C)C(C)C`: the inhibition amounted to 0.52%.

For the molecule `O=C(/C=C/c1ccc(Cl)c(Cl)c1)NCCCCCN1CCC(NC(=O)NCCc2ccccc2)CC1`, the inhibition is 1.48%.

Consider `O=C(/C=C/c1ccc(Cl)cc1)Nc1ccc2nc(CN3CCCC3)ccc2c1`, for which the inhibition came to 5.3%.

Regarding `Cc1cccc2nc(-c3cccc(-c4cccc(NC(=O)CC5NC(=O)c6ccccc65)c4)c3)[nH]c12` (stereo not given), the inhibition is 0.82%.

For `N#Cc1ccccc1C1CCN(C2CCC(Nc3cc(-c4cccnc4)ccn3)CC2)CC1` (stereo not given), the inhibition came out at 2.02%.

With `O=C(N[C@@H](Cc1ccccc1)[C@H](O)CNC1CCc2ccccc2C1)c1cc(C2CCCC2)cc(N2CCCC2=O)c1` (stereo not given in full), the inhibition is -3.59%.

For `COc1cc(OC)cc(C(=O)N2CCOC(CCN3CCC(c4ccccc4)CC3)(c3ccc(Cl)c(Cl)c3)C2)c1` (stereo not given), the inhibition is 0.22%.

`CC(C)(C)c1ccc(NC(=O)c2ccc(CN3CCCN(Cc4cccc(Cl)c4)CC3)cc2)cc1`: the inhibition turned out to be 4.39%.

Turning to `CCOC(=O)c1ccc2[nH]c(-c3ccc(C(=O)NC4CCN(Cc5ccccc5)CC4)s3)nc2c1`, the inhibition amounted to 4.45%.

For the molecule `COc1ccc2ncc(F)c(C(O)CN3CCC(NCc4ccc5c(n4)NC(=O)CO5)CC3)c2c1` (stereo not given), the inhibition was -0.67% and 5.77%.

For `CC(=O)C1=NN(c2ccc(C)cc2)C(c2cccs2)N1c1ccccc1` (stereo not given), the inhibition stood at 2.5%.

As for `CCCN(CCC)C(=O)c1cc(C(=O)N[C@@H](Cc2ccccc2)[C@H](O)CNC(C)(C)c2cccc(OC)c2)cc(N2CCCCS2(=O)=O)c1`, the inhibition came to 1.96%.

As to `FC(F)(F)c1ccc2[nH]c(-c3ccc(-c4ccc(CNCCN5CCNCC5)cc4)s3)nc2c1`, the inhibition came to 9.4%.

Turning to `CS(=O)(=O)N1CC2(CCN(CCC(NC(=O)NCc3ccccc3Cl)c3ccc(Cl)c(Cl)c3)CC2)c2ccccc21` (stereo not given), the inhibition was found to be 1.26%.

In the case of `O=C(Nc1ccc(-c2nc3ccccc3[nH]2)cc1)c1cccc([N+](=O)[O-])c1`, the inhibition stood at 1.01%.

Take `COc1cc2ncnc(Nc3ccc(OCc4ccccc4Br)c(Cl)c3)c2cc1OC`: the inhibition is -3.06%.

For the molecule `COc1ccc2[nH]ccc(=NN=Cc3ccccc3F)c2c1`, the inhibition was 7.58%.

For `O=C(Nc1cccc(CN2CCCN(Cc3ccsc3)CC2)c1)c1ccc(Cl)c(Cl)c1`, the inhibition worked out at 4.04%.

A further assay has as its target Hexose transporter 1 (Plasmodium falciparum) (UniProt O97467). The experiment in a line: ST_JUDE_LEISH: Cytotoxicity at 2uM final concentration against transgenic Leishmania Mexicana promastigotes LmPfHT that are glucose transport deficient and complemented with the Plasmodium falciparum hexose transporter. Activity is measured by DNA content using SYBR green in vitro. It is filed as functional.
Take `CCOc1ccc(C2CCN(CCCCNC(=O)c3ccc(NC(=O)c4ccc(Cl)cc4)cc3)CC2)c(OCC)c1`: the inhibition was found to be 3.34%.

With `Cc1ccc(NC(=O)c2cccc(N3CCN(c4ccncc4)CC3)c2)cc1F`, the inhibition was found to be 9.25%.

For the molecule `CC(C)Cc1nc2nc(N)nc(N)c2cc1C(C)C`, the inhibition came out at 4.17%.

For the molecule `COc1ccc2c(NN=CC=Cc3ccccc3)ccnc2c1`, the inhibition is 6.81%.

As for `Oc1ccc(CCNc2nc(NCCCOc3ccccc3-c3cccc(C(F)(F)F)c3)nc(N3CCNCC3)n2)cc1`, the inhibition worked out at 4.82%.

For `COc1cc2ccccc2c(OC)c1CCNCCCCNCCc1c(OC)cc2ccccc2c1OC`, the inhibition came to 12.1%.

As for `NC(=O)c1cccc(CNCc2ccc(-c3cccc(-c4nc5ccccc5[nH]4)c3)cc2)c1`, the inhibition was determined as 5.87%.

Consider `CN(C)c1ccc(NC2=NC(N)=NC(C)(C)N2)cc1`, for which the inhibition is 1.5%.

Consider `CC(CCON1C(N)=NC(N)=NC1(C)C)c1ccc(Cl)cc1` (stereo not given), for which the inhibition was 29.5%.

With `CCOC(=O)c1ccc(OCCCCCCOc2ccc(Br)cc2)cc1`, the inhibition is 4.52%.

Take `O=C(Nc1ccc(Cl)cc1C(=O)Nc1ccncc1)c1ccc(Cl)cc1Cl`: the inhibition amounted to 5.88%.

As to `CN(C)C1CCN(CC#Cc2cc3ncnc(Nc4ccc(OCc5cccc(F)c5)c(Cl)c4)c3s2)CC1`, the inhibition came to 0.49%.

Turning to `NC1=NC(c2ccccc2)N(OCc2ccccc2)C(N)=N1` (stereo not given), the inhibition turned out to be 0.08%.

`CN(C)c1ccc(-c2csc(C(=O)NCC3CCN(CCC(C)(C)C)C3)c2)cc1` (stereo not given): the inhibition is -0.06%.

In the case of `CN(CCN1CCC(c2c[nH]c3ccccc23)CC1)C(=O)OCCCCCNC(=O)/C=C/c1ccc(Cl)c(Cl)c1`, the inhibition was determined as 10.3%.

`CC(C)(CNCc1ccc(F)c(F)c1)c1nc(-c2ccnc(N)n2)c(-c2ccc(Cl)c(O)c2)[nH]1`: the inhibition was 1.07%.

Regarding `Cc1cc(N/N=C/c2ccc([N+](=O)[O-])cc2)c2ccc(F)cc2n1`, the inhibition stood at 3.03%.

Take `CCCCC([C@@H](Cc1ccc2ccccc2c1)C(=O)N[C@H](C(=O)NC)C(C)(C)C)N(O)C=O` (stereo not given in full): the inhibition is -0.31%.

Regarding `COc1ccc(C(=O)Nc2ccc(-c3nc4cc(C)ccc4[nH]3)cc2)cc1OC`, the inhibition worked out at 2.08%.

With `Cc1cccc2nc(-c3cccc(-c4ccc(CNCCCN5CCCC5=O)cc4)c3)[nH]c12`, the inhibition was found to be 6.82%.

With `CC(C)C[C@H](NC(=O)c1cc2ccccc2s1)C(=O)N[C@H]1CCN(Cc2ccc(OCCCN(C)C)c(Cl)c2)C1`, the inhibition was 2.95%.

In the case of `COc1cc(NCC(O)CNc2cc(Cl)nc3ccccc23)nc2ccccc12` (stereo not given), the inhibition was 8.28%.

For the molecule `COc1ccc(NC(=O)/C=C/c2cc(Br)ccc2F)cc1OCCN(C(C)C)C(C)C`, the inhibition is 0.38%.

On to `O=C(/C=C/c1ccc(Cl)c(Cl)c1)NCCCCCN1CCC(NC(=O)NCCc2ccccc2)CC1`, for which the inhibition was 1.69%.

Take `O=C(/C=C/c1ccc(Cl)cc1)Nc1ccc2nc(CN3CCCC3)ccc2c1`: the inhibition came to 6.73%.

Regarding `Cc1cccc2nc(-c3cccc(-c4cccc(NC(=O)CC5NC(=O)c6ccccc65)c4)c3)[nH]c12` (stereo not given), the inhibition is 1.34%.

As for `N#Cc1ccccc1C1CCN(C2CCC(Nc3cc(-c4cccnc4)ccn3)CC2)CC1` (stereo not given), the inhibition worked out at 1.09%.

For `O=C(N[C@@H](Cc1ccccc1)[C@H](O)CNC1CCc2ccccc2C1)c1cc(C2CCCC2)cc(N2CCCC2=O)c1` (stereo not given in full), the inhibition stood at 2.21%.

For the molecule `COc1cc(OC)cc(C(=O)N2CCOC(CCN3CCC(c4ccccc4)CC3)(c3ccc(Cl)c(Cl)c3)C2)c1` (stereo not given), the inhibition is -0.92%.

On to `CC(C)(C)c1ccc(NC(=O)c2ccc(CN3CCCN(Cc4cccc(Cl)c4)CC3)cc2)cc1`, for which the inhibition came to 2.95%.

Regarding `CCOC(=O)c1ccc2[nH]c(-c3ccc(C(=O)NC4CCN(Cc5ccccc5)CC4)s3)nc2c1`, the inhibition was determined as 4.85%.

In the case of `COc1ccc2ncc(F)c(C(O)CN3CCC(NCc4ccc5c(n4)NC(=O)CO5)CC3)c2c1` (stereo not given), the inhibition was 2.57% and 4.56%.

Take `CC(=O)C1=NN(c2ccc(C)cc2)C(c2cccs2)N1c1ccccc1` (stereo not given): the inhibition worked out at 2.74%.

With `CCCN(CCC)C(=O)c1cc(C(=O)N[C@@H](Cc2ccccc2)[C@H](O)CNC(C)(C)c2cccc(OC)c2)cc(N2CCCCS2(=O)=O)c1`, the inhibition is 1.53%.

In the case of `FC(F)(F)c1ccc2[nH]c(-c3ccc(-c4ccc(CNCCN5CCNCC5)cc4)s3)nc2c1`, the inhibition stood at 10.4%.

`CS(=O)(=O)N1CC2(CCN(CCC(NC(=O)NCc3ccccc3Cl)c3ccc(Cl)c(Cl)c3)CC2)c2ccccc21` (stereo not given): the inhibition worked out at 1.46%.

`O=C(Nc1ccc(-c2nc3ccccc3[nH]2)cc1)c1cccc([N+](=O)[O-])c1`: the inhibition was -1.86%.

As for `COc1cc2ncnc(Nc3ccc(OCc4ccccc4Br)c(Cl)c3)c2cc1OC`, the inhibition worked out at 1.28%.

As to `COc1ccc2[nH]ccc(=NN=Cc3ccccc3F)c2c1`, the inhibition was determined as 7.67%.

Consider `O=C(Nc1cccc(CN2CCCN(Cc3ccsc3)CC2)c1)c1ccc(Cl)c(Cl)c1`, for which the inhibition amounted to 2.57%.

(Values after ChEMBL document CHEMBL3433997, “St. Jude Leishmania screening dataset” (2016).)
